uPA generation: cell surface uPA generation inhibition | cell surface uPA generation assay, qHTS | Potency, µM (highest dose often 38.3 µM), hits mostly inhibitors | 330,000 compounds, 0.31% hits | AID 540303; active means well fitted inhibition curve with a large enough effect; inconclusive means small, poorly fitted or top-dose-only effect; inactive means no such curve, though single readings can be large or run the other way; tested in mouse RAW 264.7 cells; further: nearly all actives have a fitted effect of over 55% in size
HT1080NT lethal: kills 2HG-producing HT-1080-NT fibrosarcoma cells; HT-1080-NT fibrosarcoma viability, CellTiter-Glo ATP luminescence, 48 h; Potency, µM (doses to about 46.1 µM), usual class: cytotoxic; 360,000 compounds, 1.6% hits;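 further: NT is the 2HG producing partner of a matched IDH1 knockdown line; nearly all actives have a fitted effect of over 55% in size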
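Compounds were tested in concentration-response format on HT-1080-NT cells for 48 hours at 37 degrees C. Cell viability came from CellTiter-Glo luminescence; curves were classified by r2, response magnitude and activity.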
IL1B secr inh: inhibitors of inflammasome signaling (IL-1 beta secretion); THP-1 LPS/ATP IL-1B secretion, AlphaLISA, 16 h; hits give low values; 360,000 compounds, 4.7% hits; activity change, % at 57.5 µM; in the data active means activity change below about -50%; inconclusive means mostly about -30% to -49%
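Secreted IL-1B measured by AlphaLISA bead assay after 16 h compound exposure of THP-1 cells; compounds (final up to 57.5 uM) added 1 h before LPS (250 ng/mL) and ATP (1.25 mM) stimulation; lower signal means less secretion.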
DT40 TDP1 CPT: growth inhibition of DT40 Tdp1-/-;hTDP1 cells with camptothecin (screen for TDP1 inhibitors) | chicken DT40 Tdp1-/-;hTDP1 cells + 20 nM CPT, ATP luminescence, 48 h | Potency, µM (top dose mostly 46.2 µM), usual class: inhibitors | 420,000 compounds, 12% hits | AID 686979; further: nearly all actives have a fitted effect of over 55% in size
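Chicken DT40 Tdp1-/- cells complemented with human TDP1, 400 cells/well, exposed to compounds plus 20 nM camptothecin for at least 48 h at 37 C; viability read as ATP content by CellTiter-Glo luminescence.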
HT1080 IDH1KD tx: HT-1080 IDH1 knockdown cell toxicity (counter line); HT-1080 IDH1 knockdown viability, ATP luminescence, 48 h; Potency, µM (highest dose often 46.1 µM), most hits filed as cytotoxic; 360,000 compounds, 2% hits; AID 686971
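CellTiter-Glo luminescence after 48 h compound exposure at 37 degrees C of IDH1-knockdown HT-1080 cells in 5% FBS RPMI. %Activity scaled between DMSO wells and cell-free media wells, with curves fitted and assigned curve classes.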
DT40 TDP1 no CPT: qHTS for Inhibitors of human tyrosyl-DNA phosphodiesterase 1 (TDP1): qHTS in cells in absence of CPT; DT40 Tdp1-/- hTDP1 cells, no CPT, ATP luminescence, 48 h; Potency, µM (doses to about 46.2 µM), actives largely listed as inhibitors; 420,000 compounds, 15% hits; AID 686978, 2013; further: nearly all actives have a fitted effect of over 55% in size
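Cells were dispensed at 400 per well, compounds added by pin tool, plates incubated ≥48 hr at 37 °C, then CellTiter-Glo added for 30 min at room temperature before luminescence reading. Line: DT40 Tdp1-/- complemented with hTDP1; camptothecin omitted.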
Hits are given with their value; - = inactive; ? = inconclusive; . = no result shown; [ ] = another dose, or the depositor's remark. An excerpt weighted towards active compounds, which were near 19% of everything screened. Unless noted, the call rests on the fitted dose curve; in most records, active means well fitted curve in the direction sought with a large enough effect; inconclusive means small, poorly fitted or top-dose-only effect, or another doubt; inactive means no such curve, though single readings can be large; an effect the other way counts as inactive or inconclusive.

SMILES	uPA generation	HT1080NT lethal	IL1B secr inh	DT40 TDP1 CPT	HT1080 IDH1KD tx	DT40 TDP1 no CPT
O=C1/C(=C\c2cccs2)N=C(c2cccs2)N1Nc1ccccc1	-	-	-60.9	-	-	-
COc1cc(/C=C/CNC[C@H]2O[C@@H](n3cnc4c(N)ncnc43)[C@H](O)[C@@H]2O)ccc1O	.	-	-	-	-	13µM
COc1ccc(-c2noc(-c3ccc(N4CCCCC4)c([N+](=O)[O-])c3)n2)cc1	.	.	.	-	.	?
COc1ccc(-c2nn(Cc3ccccc3)cc2C(=O)N2CCN(c3ccccn3)CC2)cc1OC	-	-	-	-	-	-
COc1ccc(NC(=O)C2Cc3c(-c4cccc(C(N)=O)c4)ccnc3O2)cn1 (stereo not drawn)	.	?	-	10µM	21µM	12µM
COCCNC(=S)N(CCc1c(C)[nH]c2ccc(F)cc12)Cc1cccs1	-	?	?	?	-	23µM
CN(C(=O)C1CCCO1)C1CCS(=O)(=O)C1 (stereo not drawn)	-	-	-	-	-	-
CCc1ccc(-n2c3nc(=O)[nH]c(=O)c-3cc3c(C)nn(-c4ccccc4)c32)cc1	.	.	.	-	.	-
COc1cc(C(C)=O)ccc1OCC(O)Cn1nc(C)c(Br)c1C (stereo not drawn)	-	-	-	?	-	?
O=C(Cc1ccc(Cl)cc1)Nc1ccncc1	-	-	-	12µM	?	9.2µM
Cc1nc(C)c(-c2csc(Nc3ccc(N)cc3)n2)s1	4.5µM	-	-	?	-	16µM
CC(=O)c1cccc(-c2ccnc3c2CC(C(=O)NCC2CC2)O3)c1 (stereo not drawn)	.	?	-	23µM	?	?
CC(C)Cc1nc2ccccc2n1CCc1ccccc1	-	?	-	23µM	-	?
COc1ccc(NC(=O)c2c(NCc3ccc(N(C)C)cc3)sc3c2CCC3)cc1	.	.	.	13µM	.	10.3µM
CCc1ccc(S(=O)(=O)NCc2nc(N3CCCC3)c3cccc(C)c3n2)cc1	.	.	.	-[9.04 µM]	.	?
CC(=O)Nc1c(C)nn(-c2ccccc2)c1N1CCC(C(=O)Nc2ccccc2F)CC1	.	.	.	-	.	-
Cc1ccc(NC(=O)C2CCN(S(=O)(=O)c3c(C)noc3/C=C/c3ccco3)CC2)nc1	-	-	-	?	-	18.4µM
Nc1c(C(=O)Nc2ccccc2F)sc2nc3c(cc12)CCCCCC3	.	.	.	2.59µM	.	3.66µM
C=CCOc1ccc(C2=NO[C@@H]3[C@@H]4C[C@@H]([C@H]5C(=O)N(C)C(=O)[C@@H]45)[C@H]23)cc1	-	-	-	-	-	-
CC(=O)c1cc2cccc(OC3(C)CCN(Cc4ccc(-c5ccccn5)cc4)C3)c2o1 (stereo not drawn)	.	-	-	?	-	18µM
Cc1nc(N)sc1-c1csc(Nc2cccc(C(=O)O)c2)n1	-	-	-	-	-	-
O=S(=O)(Nc1c(S(=O)(=O)c2ccccc2)c2nc3ccccc3nc2n1C1CCCCC1)c1ccccc1	-	?	-68.8	9.2µM	16.4µM	5.17µM
Cc1csc(SCC(=O)NCC2Cc3cc(-c4cncnc4)ccc3O2)n1 (stereo not drawn)	.	.	.	-	.	-
O=c1cc(CN2CCN(Cc3ccc(F)cc3)C(CCO)C2)[nH]c2ccccc12 (stereo not drawn)	-	-	-	-	-	-
CCOCCCn1c(SCC(=O)Nc2ccccc2Cl)nc2c(oc3ccccc32)c1=O	.	.	.	?	.	7.3µM
SMILES	uPA generation	HT1080NT lethal	IL1B secr inh	DT40 TDP1 CPT	HT1080 IDH1KD tx	DT40 TDP1 no CPT
c1ccc(-c2nc(N3CCCCC3)nc3ccccc23)cc1	-	-	-	-	-	-
CC(=O)c1ccc(S(=O)(=O)N(C)CCCC(=O)NCc2ccc3c(c2)OCO3)cc1	-	-	-	-	-	?
CCN(CC)c1ccc(NC(=O)CN2C(=O)CC(C)(C)S(=O)(=O)c3ccccc32)c(C)c1	-	-	-	14.6µM	-	16.4µM
O=C(NC(O)C(=O)c1ccc(F)cc1)c1ccc(F)cc1 (stereo not drawn)	-	-	-	?	-	?
CC1=C(C(N)=O)C(c2cccc(O)c2)n2ncnc2N1 (stereo not drawn)	.	.	.	-	.	-
Cc1cc(Br)ccc1NC(=O)CN(C)C(=O)CSCc1ccccc1	-	-	-52	-	-	-
O=S(=O)(c1ccc(F)cc1)N(Cc1nc(-c2ccc(Cl)cc2)no1)C1CCCCC1	.	.	.	?	.	26µM
N#C/C(=C\c1ccc(Cl)cc1Cl)c1nc(-c2cccc(Cl)c2)cs1	.	.	.	-	.	-
C#CC(=O)N(c1ccc(OC)cc1OC)C(C(=O)NC1CCCC1)c1cccs1 (stereo not drawn)	-	0.92µM	-102.4	?	?	2.06µM
Nc1ncnc2c1nc(Cl)n2[C@@H]1O[C@H](CO)[C@@H](O)[C@@H]1O	.	.	.	1µM	.	5µM
O=C(CC(=O)Nc1ccccc1[N+](=O)[O-])Nc1ccccc1[N+](=O)[O-]	-	-	-64	-	-	-
Cc1ccc(NC(=O)c2ccccc2NS(=O)(=O)c2ccc(Cl)s2)cc1S(=O)(=O)N1CCOCC1	-	?	?	13µM	?	12µM
CCCn1c(NCc2c[nH]c3ccccc23)nc2ccccc21	-	-	-52	?	-	?
CC1(C(=O)NCc2ccncc2)Cc2c(-c3cccc(C(F)(F)F)c3)ccnc2O1 (stereo not drawn)	.	-	-	?	-	?
COc1ccc(C)cc1NC(=O)c1cc(S(=O)(=O)N2CCCCC2)c[nH]1	.	.	.	-	.	?
Cc1ccc(-n2nc(C(=O)Nc3ccc(Br)cc3C)c(=O)n(C)c2=O)cc1	.	.	.	-	.	-
CC(C)(C)c1nnc(NC(=O)Nc2ccc(Cl)cc2)s1	-	-	-	?	-	16µM
Cc1ccc(N(CC(=O)NCc2ccc(Cl)cc2)S(C)(=O)=O)cc1	-	-	-	-	-	-
Nc1ccn([C@@H]2O[C@H](C(=O)N[C@H]3c4ccccc4C[C@H]3O)[C@@H](O)[C@H]2O)c(=O)n1	.	-	-	-	-	-
COC(=O)[C@@]12C[C@@H](CC(=O)NCCCN3CCCC3=O)C(=O)N(Cc3cccc4ccccc34)C1=CCC(C)(C)C2	.	-	-	?	-	?
Cc1ccc(-c2nc(NC(=O)c3nn(C)cc3[N+](=O)[O-])sc2C)cc1	?	5.8µM	-111.1	?	11.6µM	-
COc1ccc(CN2CCCC(CO)(Cc3ccc(F)cc3)C2)cc1C (stereo not drawn)	-	-	-61	?	-	?
O=C1NC(c2ccccc2)N=C2Oc3ccccc3C=C12 (stereo not drawn)	-	?	-53.6	4.61µM	?	4.61µM
CCOC(=O)c1cc2c(=O)n3ccccc3nc2n(CCCOC)c1=NC(=O)c1c(-c2ccccc2Cl)noc1C	.	.	.	-	.	-
O=C(NCCCl)Nc1cccnc1Cl	-	-	-	-	-	?
CC(C)(C)c1ccc(-n2nc(C#N)c(Cl)cc2=O)cc1	-	7.31µM	-96.9	3.66µM	3.26µM	2.91µM
Nc1ccccc1Nc1cc(-c2ccccc2)nn1-c1ccccc1	-	-	-	23µM	-	21µM
